From PubChem BioAssay (NCATS) come the findings set out here.

Experiment [1] is described as follows: AP1 Signaling Pathway (AID 357).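 Further: ME-180 reporter cells stimulated with EGF at its EC50 level; on the % scale 0 is the no-effect control and ±100 the full control effect.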 To be noted: ME-180 AP-1-bla reporter, EGF-induced, beta-lactamase ratio, 5 h. The method in brief: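 In this screen, ME-180 cells in Opti-MEM with 0.5% dialyzed FBS received EC50 EGF and compound titrations for 5 h. AP-1 reporter beta-lactamase was detected via CCF4 ratio, giving AC50 for positive and negative modulators.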

The target of experiment [2] is Cytochrome P450 1A2 (Homo sapiens) (UniProt P05177). Put plainly: p450-cyp1a2 (AID 410; calls by dose curve; further: potency means the concentration at half of the fitted maximal effect;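 on activity change, negative = inhibition: -100% = full effect of reference inhibitor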). To be noted: recombinant CYP1A2, luciferin-ME demethylation, luminescence; series mostly up to 57 µM. In outline:
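Luminescent readout of luciferin formed from Luciferin-ME by human CYP1A2; data normalized against complete inhibition by 57 uM furafylline. Enzyme 20nM, substrate 100uM at Km, 100mM KPO4 buffer, 60 min reaction at room temperature.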

A short description of experiment [3]: NFAT Signaling Pathway (AID 444).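 Further: carbachol stimulus at about its EC50 of 1 µM final; on the % scale 0 is the no-effect control and ±100 the full control effect.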 The conditions noted are these: Jurkat NFAT-bla M1, carbachol, beta-lactamase ratio, 5 h. In outline:
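Jurkat cells with NFAT-driven β-lactamase reporter and co-expressed M1 receptor, stimulated with carbachol (final 1 uM, ~EC50), compound titration, 5 h at 37 °C. CCF4 loaded 1 h at RT; 460/530 nm ratio gave %activity and AC50.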

A short description of experiment [4]: Stat Signaling Pathway (AID 446).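 Further: ME-180 cervical cancer cells given 40 pM IL-6 alongside compound; SIE-controlled beta-lactamase reporter measured as 460/530 nm FRET emission ratio; on the % scale 0 is the no-effect control and ±100 the full control effect.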 The conditions noted are these: ME-180 SIE beta-lactamase reporter, IL-6 stimulated, 5 h. In outline: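 Screening format detects activators and inhibitors alike: ME-180 SIE-bla cells stimulated at 40 pM IL-6 for 5 hrs with compound, then dual-emission beta-lactamase read at 405 nm excitation.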
Experiment [5] has as its target Glucocorticoid receptor (Homo sapiens) (UniProt P04150). Kind of experiment: GR-GFP Redistribution (AID 450;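 active means compounds whose dose series gives a full or clear partial fitted curve of increased nuclear translocation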; further: potency means the concentration at half of the fitted maximal effect). The conditions noted are these: U2OS GR-GFP nuclear translocation, laser cytometry, 2 h.
For experiment [6] the target is unchanged. Kind of experiment: GR-EFC Redistribution (AID 451; calls by dose curve; further: potency means the concentration at half of the fitted maximal effect). The conditions noted are these: CHO-K1 GR-EFC translocation, beta-gal luminescence, 2 h. The method in brief: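 CHO-K1 cells expressing nuclear EA and GR-ED fragments of b-gal; compounds titrated up to 46 uM final, 2 h at 37 C. GR nuclear translocation read as complemented b-gal luminescence after 1 h RT detection.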

Experiment [7] deals with Mitogen-activated protein kinase 10 (Mus musculus) (UniProt Q61831). Kind of experiment: JNK3 AlphaScreen Assay (AID 530).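 Further: kinase came from lysate of stimulated human HepG2 cells; signal reports phosphorylation of biotinylated GST-cJun 1-79 at Ser73 with 10 µM ATP; on the % scale 0 is the no-effect control and ±100 the full control effect.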 To be noted: JNK3 lysate, c-Jun phosphorylation; series mostly up to 57.1 µM. In outline:
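Pre-activated (IL-1β/TNFα) JNK3 in HepG2 lysates phosphorylates biotin-GST-cJun(1-79), 10 uM ATP; anti-phospho-cJun(Ser73) AlphaScreen read at room temperature, pH 7.6 Tris buffer. Compounds pre-incubated 15 min as titrations.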
In general terms: Bead proximity is the source of the signal in Alpha formats.

In experiment [8] the target is 3',5'-cyclic-AMP phosphodiesterase 4B (Homo sapiens) (UniProt Q07343). Kind of experiment: qHTS Assay for Inhibitors of PDE-IV (AID 607; active means well fitted activation curve with a large enough effect in the main read-out, with a control signal flat, not every such curve was filed as active; further: % of control where 0% means no effect). The conditions noted are these: HEK293 ACTOne CNG channel cells, membrane potential fluorescence; series mostly up to 22.9 µM. In outline: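 The readout is membrane depolarisation from a cAMP-sensing CNG channel, detected with a potential dye at ex 535/em 590. Cells were HEK293-derived (endogenous PDE-IV) at 1000 cells/well, titrated up to 22.9 uM final.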
Sequence of 3',5'-cyclic-AMP phosphodiesterase 4B (Homo sapiens) (Q07343 whole entry, looked up): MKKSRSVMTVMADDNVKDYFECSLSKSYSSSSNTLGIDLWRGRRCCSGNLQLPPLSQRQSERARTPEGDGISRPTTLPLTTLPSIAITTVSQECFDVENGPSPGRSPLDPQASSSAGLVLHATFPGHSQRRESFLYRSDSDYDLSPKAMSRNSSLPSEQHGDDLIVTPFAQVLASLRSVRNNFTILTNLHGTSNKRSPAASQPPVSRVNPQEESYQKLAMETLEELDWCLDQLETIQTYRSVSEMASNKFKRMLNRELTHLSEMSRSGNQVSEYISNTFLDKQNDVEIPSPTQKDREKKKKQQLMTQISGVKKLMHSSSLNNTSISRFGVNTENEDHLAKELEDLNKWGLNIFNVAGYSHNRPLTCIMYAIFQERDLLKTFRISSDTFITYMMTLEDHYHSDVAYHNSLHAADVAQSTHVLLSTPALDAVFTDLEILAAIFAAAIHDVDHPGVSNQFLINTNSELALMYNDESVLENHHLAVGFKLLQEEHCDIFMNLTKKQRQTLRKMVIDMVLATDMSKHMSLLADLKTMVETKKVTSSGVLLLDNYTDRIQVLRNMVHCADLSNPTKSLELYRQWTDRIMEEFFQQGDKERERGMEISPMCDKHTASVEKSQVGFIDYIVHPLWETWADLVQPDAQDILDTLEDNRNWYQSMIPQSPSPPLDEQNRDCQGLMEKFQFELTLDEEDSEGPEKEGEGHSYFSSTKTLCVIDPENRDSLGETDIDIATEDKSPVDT
(Quantitative high-throughput screening tests each substance at several concentrations.)

In experiment [9] the target is Guanine nucleotide-binding protein G(i) subunit alpha-1 (Homo sapiens) (UniProt P63096). Put plainly: qHTS Assay for Inhibitors of RGS12 GoLoco Motif Activity (Green Fluorophore) (AID 879; active means well fitted curve in the direction sought with a large enough effect; an effect the other way counts as inactive or inconclusive;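 further: 0% = labeled peptide with Gαi1 and full inhibition = labeled peptide alone without protein; negative values mean loss of peptide binding seen as reduced polarization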). The conditions noted are these: Galphai1/FITC-RGS12 GoLoco peptide, fluorescence polarization; series mostly up to 57.1 µM. In outline: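 Fluorescence polarization assay: 50 nM Gαi1 with 10 nM FITC-labeled RGS12 GoLoco peptide in 10 mM Tris pH 7.5, 150 mM NaCl, 0.1 mM GDP, 0.05% NP40, 10 min at room temperature with compound.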
Sequence of Guanine nucleotide-binding protein G(i) subunit alpha-1 (Homo sapiens) (P63096 whole entry, looked up): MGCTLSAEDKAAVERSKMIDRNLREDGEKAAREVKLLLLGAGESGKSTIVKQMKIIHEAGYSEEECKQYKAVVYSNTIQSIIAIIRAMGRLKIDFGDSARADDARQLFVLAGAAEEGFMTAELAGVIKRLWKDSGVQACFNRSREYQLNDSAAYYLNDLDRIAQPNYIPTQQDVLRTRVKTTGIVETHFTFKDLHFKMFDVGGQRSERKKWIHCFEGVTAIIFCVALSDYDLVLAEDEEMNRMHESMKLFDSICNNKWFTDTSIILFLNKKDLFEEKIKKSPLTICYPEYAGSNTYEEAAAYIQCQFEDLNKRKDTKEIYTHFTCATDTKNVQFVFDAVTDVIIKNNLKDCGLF

In experiment [10] the target is Pyruvate kinase (Leishmania mexicana) (UniProt Q27686). Put plainly: qHTS Validation Assay for Inhibitors of Leishmania Mexicana Pyruvate Kinase (AID 945; active means well fitted curve in the direction sought with a large enough effect; an effect the other way counts as inactive or inconclusive;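 further: 0% = DMSO only neutral control wells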). The conditions noted are these: purified L. mexicana pyruvate kinase, enzyme activity, E451W mutant enzyme; series mostly up to 57.5 µM. In outline: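 The enzyme is a highly purified E451W mutant of LmPYK used at 0.2 nM. It converts 0.5 mM PEP and 0.1 mM ADP over 1 h at room temperature; product ATP is quantified by luciferase luminescence relative to DMSO controls.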
Sequence of Pyruvate kinase (Leishmania mexicana) (Q27686 2-499 E452W): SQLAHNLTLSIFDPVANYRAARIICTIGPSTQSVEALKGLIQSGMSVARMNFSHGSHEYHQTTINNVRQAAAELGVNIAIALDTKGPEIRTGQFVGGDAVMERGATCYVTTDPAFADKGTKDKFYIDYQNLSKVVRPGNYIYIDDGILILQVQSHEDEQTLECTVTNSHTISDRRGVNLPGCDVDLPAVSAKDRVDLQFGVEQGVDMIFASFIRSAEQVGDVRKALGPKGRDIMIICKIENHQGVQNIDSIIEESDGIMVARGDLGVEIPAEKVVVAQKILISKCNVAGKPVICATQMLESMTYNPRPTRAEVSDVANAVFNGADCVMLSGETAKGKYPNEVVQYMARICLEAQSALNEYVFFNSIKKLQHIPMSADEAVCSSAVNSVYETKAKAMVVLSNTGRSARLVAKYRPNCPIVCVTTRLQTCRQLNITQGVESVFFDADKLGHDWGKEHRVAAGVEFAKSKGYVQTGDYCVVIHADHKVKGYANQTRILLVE

The target of experiment [11] is Pyruvate kinase PKM (Homo sapiens) (UniProt P14618). Kind of experiment: qHTS Assay for Activators of Human Muscle Pyruvate Kinase (AID 954; active means well fitted curve in the direction sought with a large enough effect, not every such curve was filed as active;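 further: 0% = uninhibited enzyme and -100% = no enzyme or full thiadiazolimine inhibition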). The conditions noted are these: purified human muscle pyruvate kinase, luciferase-coupled luminescence, 1 h; series mostly up to 57.5 µM. The method in brief:
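Reaction: 0.1 nM purified PKM2 with 0.5 mM phosphoenolpyruvate and 0.1 mM ADP, room temperature, 1 h. Readout: luciferase-based ATP luminescence after stop reagent. Activators judged against a 0.3 nM enzyme column.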

Experiment [12] deals with alpha-glucosidase (Oryza sativa, rice) (UniProt Q653V4). Put plainly: Counterscreen for Glucocerebrosidase Inhibitors: qHTS Assay for Rice alpha-Glucosidase at pH 5.0 (AID 997; active means well fitted curve in the direction sought with a large enough effect; an effect the other way counts as inactive or inconclusive;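 further: 0% = full activity with enzyme and -100% = basal without enzyme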). The conditions noted are these: rice alpha-glucosidase enzyme activity; series mostly up to 76.9 µM. The method in brief:
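Rice alpha-glucosidase (4 nM final) with 400 uM 4-methylumbelliferyl-alpha-D-glucopyranoside in citrate buffer pH 5.0, 20 min at room temperature, stopped at pH 10; fluorescence 365/440 nm, compounds 0.7 nM–77 uM, AC50 from Hill fits.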
(The purpose of a counterscreen is to sort out artefacts and off-target activity.)

Experiment [13] in a line: qHTS Assay for Lipid Storage Modulators (AID 1519; calls by dose curve). To be noted: Drosophila S3 cells, BODIPY lipid droplet/cell ratio, laser cytometry, cells loaded with oleic acid; for activity change, negative = inhibition: at 25.7 µM (top of the series). In outline:
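Cells seeded at 5,000 per well were treated with compounds over a concentration series and loaded with oleic acid (400 uM, as added). Lipid droplet fluorescence (488 nm excitation, 500-530 nm channel) was read by laser-scanning cytometry and normalized to 20 uM Triacsin C.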

Experiment [14] addresses Ubiquitin carboxyl-terminal hydrolase 1 (Homo sapiens) (UniProt O94782). Kind of experiment: Inhibitors of USP1/UAF1: Pilot qHTS (AID 504865; active means well fitted curve in the direction sought with a large enough effect; an effect the other way counts as inactive or inconclusive;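 further: rhodamine fluorescence freed from ubiquitin-rhodamine substrate followed over time; top concentration of the series differs between compounds; on the % scale 0 is the no-effect control and ±100 the full control effect; nearly all actives have a fitted effect of over 35% in size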). To be noted: purified USP1/UAF1, Ub-rhodamine cleavage fluorescence; series mostly up to 54.9 µM. The method in brief: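 Enzyme-free wells gave the negative control, while test wells held 1nM USP1/UAF1 preincubated with compound for 15 min at room temperature. Ub-Rho at 150nM final started the reaction, and fluorescence at 480/540 nm was recorded kinetically.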

[15] abbreviates: at 7.69 µM (top of the series) unless noted.
The mark [16] stands for this setting: measured here: cell count channel max response.
Where [17] appears, read: measured here: lipid channel max response.

Values joined by “and” are separate entries in the source; they are usually repeats but may differ in a detail not shown here. Equal entries are not always repeated. Inconclusive results are not listed. Active and inactive are the calls of the source. Unless noted, the call rests on the fitted dose curve; in most records, active means well fitted curve in either direction with a large enough effect (not every such curve was filed as active); inconclusive means small, poorly fitted or top-dose-only effect, or another doubt; inactive means flat fitted curve, though single readings scatter. Where only a bound is given, the exact number is not on record here.

Sequence of Cytochrome P450 1A2 (Homo sapiens) (P05177 whole entry, looked up): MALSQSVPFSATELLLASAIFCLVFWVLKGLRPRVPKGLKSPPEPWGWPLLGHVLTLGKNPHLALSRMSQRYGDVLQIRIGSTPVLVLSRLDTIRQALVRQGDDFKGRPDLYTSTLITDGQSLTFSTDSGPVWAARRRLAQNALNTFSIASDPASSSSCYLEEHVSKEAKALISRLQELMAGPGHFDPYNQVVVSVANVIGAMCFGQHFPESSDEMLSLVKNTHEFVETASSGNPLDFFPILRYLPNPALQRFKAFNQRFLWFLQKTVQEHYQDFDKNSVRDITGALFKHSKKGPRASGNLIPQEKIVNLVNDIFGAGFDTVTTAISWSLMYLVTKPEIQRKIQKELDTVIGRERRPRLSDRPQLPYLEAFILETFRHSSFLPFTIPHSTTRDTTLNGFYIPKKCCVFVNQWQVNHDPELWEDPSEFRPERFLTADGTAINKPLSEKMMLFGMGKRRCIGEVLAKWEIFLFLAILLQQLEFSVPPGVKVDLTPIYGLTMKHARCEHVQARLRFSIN
Sequence of Glucocorticoid receptor (Homo sapiens) (P04150 whole entry, looked up, the tested form may be a part): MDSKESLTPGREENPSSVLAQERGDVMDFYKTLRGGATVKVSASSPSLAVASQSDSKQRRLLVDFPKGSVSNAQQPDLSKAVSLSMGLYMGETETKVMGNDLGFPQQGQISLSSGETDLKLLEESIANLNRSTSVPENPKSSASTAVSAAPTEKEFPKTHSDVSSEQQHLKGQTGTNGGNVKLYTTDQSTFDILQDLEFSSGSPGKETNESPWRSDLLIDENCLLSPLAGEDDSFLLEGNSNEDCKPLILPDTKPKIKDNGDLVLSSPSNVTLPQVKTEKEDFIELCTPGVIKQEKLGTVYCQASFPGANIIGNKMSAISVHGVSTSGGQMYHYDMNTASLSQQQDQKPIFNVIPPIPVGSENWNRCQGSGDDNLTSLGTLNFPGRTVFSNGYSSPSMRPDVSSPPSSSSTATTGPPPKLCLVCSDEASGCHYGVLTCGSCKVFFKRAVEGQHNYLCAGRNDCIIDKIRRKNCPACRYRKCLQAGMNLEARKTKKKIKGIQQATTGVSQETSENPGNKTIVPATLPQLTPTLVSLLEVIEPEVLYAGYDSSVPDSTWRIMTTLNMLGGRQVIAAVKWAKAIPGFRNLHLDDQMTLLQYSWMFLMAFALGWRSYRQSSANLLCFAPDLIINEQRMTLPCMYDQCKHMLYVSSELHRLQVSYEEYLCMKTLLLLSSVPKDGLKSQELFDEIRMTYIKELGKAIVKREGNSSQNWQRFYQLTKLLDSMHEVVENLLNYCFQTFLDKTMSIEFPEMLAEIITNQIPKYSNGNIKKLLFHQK
Sequence of Ubiquitin carboxyl-terminal hydrolase 1 (Homo sapiens) (O94782 whole entry, looked up): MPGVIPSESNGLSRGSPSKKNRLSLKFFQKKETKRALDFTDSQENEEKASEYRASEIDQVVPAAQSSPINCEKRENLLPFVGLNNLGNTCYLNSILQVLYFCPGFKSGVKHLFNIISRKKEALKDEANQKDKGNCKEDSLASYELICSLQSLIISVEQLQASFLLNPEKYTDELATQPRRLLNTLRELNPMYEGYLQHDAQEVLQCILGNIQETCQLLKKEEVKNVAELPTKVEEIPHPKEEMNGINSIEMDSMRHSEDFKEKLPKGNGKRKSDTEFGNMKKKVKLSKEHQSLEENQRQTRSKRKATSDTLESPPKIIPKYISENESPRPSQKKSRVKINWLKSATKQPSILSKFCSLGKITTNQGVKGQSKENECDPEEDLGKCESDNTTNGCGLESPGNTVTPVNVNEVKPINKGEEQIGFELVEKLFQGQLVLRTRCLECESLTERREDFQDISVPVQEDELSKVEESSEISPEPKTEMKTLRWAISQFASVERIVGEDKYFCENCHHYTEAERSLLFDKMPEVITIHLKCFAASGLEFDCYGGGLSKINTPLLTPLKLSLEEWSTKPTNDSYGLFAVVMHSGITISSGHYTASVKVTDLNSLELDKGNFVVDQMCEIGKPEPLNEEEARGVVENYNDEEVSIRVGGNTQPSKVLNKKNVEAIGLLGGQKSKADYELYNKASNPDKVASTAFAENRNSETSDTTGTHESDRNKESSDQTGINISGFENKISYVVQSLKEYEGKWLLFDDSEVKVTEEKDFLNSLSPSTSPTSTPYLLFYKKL
Sequence of Pyruvate kinase PKM (Homo sapiens) (P14618 whole entry, looked up): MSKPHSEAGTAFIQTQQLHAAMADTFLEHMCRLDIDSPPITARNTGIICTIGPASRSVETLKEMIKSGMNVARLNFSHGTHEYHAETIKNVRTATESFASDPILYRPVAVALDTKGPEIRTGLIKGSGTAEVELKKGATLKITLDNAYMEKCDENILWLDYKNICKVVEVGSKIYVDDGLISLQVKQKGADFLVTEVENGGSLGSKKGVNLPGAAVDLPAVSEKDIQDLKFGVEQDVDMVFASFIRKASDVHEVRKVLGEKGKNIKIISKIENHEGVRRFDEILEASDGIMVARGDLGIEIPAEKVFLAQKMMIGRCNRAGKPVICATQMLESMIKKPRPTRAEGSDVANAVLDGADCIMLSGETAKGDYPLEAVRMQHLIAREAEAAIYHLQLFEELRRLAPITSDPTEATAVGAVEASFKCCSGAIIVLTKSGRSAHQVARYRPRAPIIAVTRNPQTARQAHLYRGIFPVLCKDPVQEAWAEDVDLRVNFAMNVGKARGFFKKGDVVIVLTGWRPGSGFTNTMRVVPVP

In the case of `CC(C)(Oc1ccc([C@@H]2CC2(Cl)Cl)cc1)C(=O)O`, the activity change, negative = inhibition in experiment [1] (at 17.2 µM (top of the series)) is -1.19% (inactive); in [1] (at 38 µM (top of the series)), -10.2% (inactive); in experiment [3] (at 17.2 µM (top of the series)) it was -16.8% (inactive); in experiment [3] (at 38 µM (top of the series)), -7.66% (inactive); in experiment [13], -0.371% (inactive). For the same molecule, the Potency entry in experiment [2], in experiment [7], in [8], in [9] and in [14] was “inactive” throughout. For the same molecule, the activity, negative = inhibition in experiment [4] (setting [15]) is -2.06% [at 17.2 µM] (inactive). Also, the Potency in experiment [5] was > 46 µM (inactive) and > 20.6 µM (inactive); in [6], > 46 µM (inactive) and > 20.6 µM (inactive). The call in [10], in [11] and in experiment [12] was inactive. For the same molecule, the max response was -16.1% in [13] (setting [16]) and -15.2% in experiment [13] (setting [17]).

Take `CC(=O)[C@@H]1CC[C@@H]2[C@@H]3CCC4=CC(=O)CC[C@@]4(C)[C@H]3CC[C@]21C`: the activity change, negative = inhibition in experiment [1] (at 17.2 µM (top of the series)) was 2.95% (inactive); in experiment [1] (at 38 µM (top of the series)), 10.7% (inactive); in [3] (at 17.2 µM (top of the series)), -20.4% (inactive); in experiment [3] (at 38 µM (top of the series)), -21.5% (inactive); in [13], -4.74% (inactive). Also, the Potency result in [2], in [7] and in experiment [8] was “inactive” each time. For the same molecule, the values for the activity, negative = inhibition in experiment [4] (at 17.2 µM (top of the series)) and in experiment [4] (at 38 µM (top of the series)) were -0.332% (inactive) and 9.04% (inactive), respectively. Further, the max response in experiment [13] (setting [16]) is -9.33%; in experiment [13] (setting [17]), -17.9%.

In the case of `C=CCc1ccccc1OC[C@H](O)CNC(C)C`, the activity change, negative = inhibition was 12.5% (inactive) in experiment [1] (at 17.2 µM (top of the series)); 11.9% (inactive) in experiment [1] (at 38 µM (top of the series)); -2.1% (inactive) in experiment [3] (at 17.2 µM (top of the series)); -5.09% (inactive) in experiment [3] (at 38 µM (top of the series)); 0.0029% (inactive) in experiment [13]. In addition, the Potency in [2] was 7.94 µM (active) and 3.16 µM (active). In addition, in experiment [4] (setting [15]), the activity, negative = inhibition is 5.89% [at 17.2 µM] (inactive). Further, the Potency result in [7], in experiment [8], in experiment [9] and in experiment [14] was “inactive” each time. For the same molecule, the result in [10], in experiment [11] and in experiment [12] was inactive. Further, the max response was -4% in experiment [13] (setting [16]) and -3.45% in experiment [13] (setting [17]).
